Screens as filed in PubChem BioAssay.
This excerpt belongs to a sample that is enriched for hits.
Bm FixLJ act – B. multivorans fixK reporter activation; B. multivorans fixK-promoter GFP reporter, 18 h; active compounds read high; z-score (no concentration beside the values); 0.3% of 29,000 active; AID 1918990;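 active = replicate mean overnight rise in green fluorescent reporter signal, 3 or more SD over negative controls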
Numbers stand for hits; - = inactive.

SMILES	Bm FixLJ act
Cc1n[nH]c(C)c1CCCNC(=O)Cc1ccccc1C(F)(F)F	-
Cc1ccc(-c2cc(C(F)(F)F)n3ncc(-c4ccccc4)c3n2)cc1	-
CCOc1ccc(CCNC(=O)c2cn(C)c3ccc(S(=O)(=O)N4CCCCC4)cc3c2=O)cc1OCC	-
O=C(Cn1ncc2c3ccccc3n(Cc3cccc(Cl)c3)c2c1=O)N1CCCCC1	-
CCOc1ccc(NC(=O)CCNS(=O)(=O)c2cccc3nonc23)cc1	-
COc1ccc(NC(=O)CSc2nc3cc(OC)c(OC)cc3c3nc(-c4ccccc4)nn23)cc1Cl	-
O=C(c1ccc(NCCCSC2CCCCC2)nc1)N1CCOCC1	-
CN[C@@H]1[C@@H](O[C@H]2O[C@H](CO)[C@@H](N)[C@H](O)[C@H]2O)O[C@H]2C[C@@H](N)[C@H](O[C@H]3[C@H](O)[C@@H](O)[C@H](N)C[C@@H]3N)O[C@@H]2[C@@H]1O	-
Cc1ccccc1N1CCN(C(=O)CCN2Cc3ccccc3C2=O)CC1=O	-
CN(c1ccc(C(=O)NCc2noc(-c3cccs3)n2)cc1)S(C)(=O)=O	-
O=C(Nc1cc2c(cc1C(=O)c1ccccc1Cl)OCCO2)c1ccccc1	-
O=C(Cn1ncc2c3ccccc3n(Cc3cccc(Cl)c3)c2c1=O)N1CCCCCC1	8.7
COc1ccc2c(c1)cc1c(=O)n(CC(=O)NCCCOC(C)C)nc(C)n12	-
COc1ccc(CNC(=O)c2ccc(CNS(=O)(=O)c3ccc(OC)cc3)cc2)cc1	-
CCOC(=O)C1=C(C)NC(C)=C(C(=O)OC)C1c1cccc([N+](=O)[O-])c1 (stereo not drawn)	-
COc1ccc(NC2=C(c3ccccc3)C(=O)c3ccccc32)cc1Cl	3.8
COc1ccc(Nc2c3c(nc4ccccc24)CCC3)cc1Cl	-
Cc1ccc(NC2=C(c3ccc(C(F)(F)F)cc3)C(=O)c3ccccc32)cc1C	3.3
CCOc1ccc2ncc3c(-c4cccc(OC)c4)nn(-c4ccccc4)c3c2c1	3.3
Cc1[nH]n(-c2ccccc2)c(=O)c1C(c1cc(Cl)ccc1O)c1c(C)[nH]n(-c2ccccc2)c1=O	-
CNC(=O)c1ccc(Nc2nnc(-c3ccc(C)c(S(=O)(=O)N(C)C)c3)c3ccccc23)cc1	-
O=C(Cn1ncc2c3ccccc3n(Cc3cccc(Cl)c3)c2c1=O)NCc1cccs1	11
Cc1cc(C)c2c(NC(=O)c3ccccc3Cl)c(C(=O)Nc3ccc(C)c(C)c3)sc2n1	-
Cn1c(=O)cc(SCC(=O)NCc2ccc(F)cc2)c2ccc(Cl)cc21	-
COc1ccccc1-c1cc(C(=O)N2CCN(c3ccccc3)CC2)no1	-
SMILES	Bm FixLJ act
CCOC(=O)C1CCCN(CC(=O)N2CCCc3c2c(=O)oc2ccc(OCc4ccccc4)cc32)C1 (stereo not drawn)	-
Cc1ccc(NC(=O)Cn2c(=O)n(Cc3ccc(C(=O)NCc4ccc5c(c4)OCO5)cc3)c(=O)c3ccccc32)cc1	-
CCc1ccc(NC(=O)c2cc(-c3cccs3)on2)cc1	-
CCc1nn(CC(=O)NCCCOC)c(=O)c2cc3occc3n12	-
Cc1cc(/C=C/c2ccc3cc(N(C)C)ccc3[n+]2C)c(C)n1-c1ccccc1	4
O=C(Cn1ncc2c3ccccc3n(Cc3ccccc3)c2c1=O)NCc1cccs1	-
CCOc1cc(C2C(C(=O)OC)=C(C)NC3=C2C(=O)c2ccccc23)c(Br)cc1OC (stereo not drawn)	-
C=CCOc1ccc(C2CC(=O)Nc3n[nH]c(C(=O)O)c32)cc1Cl (stereo not drawn)	-
C=CCC(O)(CC=C)C(C)NC(=O)c1ccc(-n2cnnc2)cc1 (stereo not drawn)	-
C#CCOc1ccc(C2C(C(=O)OC)=C(C)NC3=C2C(=O)c2ccccc23)cc1OCC (stereo not drawn)	3.7
CCc1ccc(NS(=O)(=O)c2ccc3[nH]cc(C(=O)N4CCCCCC4)c(=O)c3c2)cc1	-
COc1ccc(NC(=O)CNC(=O)Cn2c(C)cc3ccccc3c2=O)cc1OC	-
CC1(C)CC(CCNC(=O)N2CCCNC(=O)C2)(c2ccccc2)CCO1 (stereo not drawn)	-
COc1ccc(OC)c(NC2=C(c3ccccc3)C(=O)c3ccccc32)c1	-
COc1ccc(C2=C(N3CCN(c4cc(Cl)ccc4C)CC3)c3ccccc3C2=O)cc1	-
CCOC(=O)COc1ccc(C2C(C(=O)OC)=C(C)NC3=C2C(=O)c2ccccc23)cc1Cl (stereo not drawn)	4.1
Cc1ccccc1NC(=O)c1ccccc1NC(=O)c1ccccc1F	-
COc1ccc(CNC(=O)Cn2ncc3c4ccccc4n(Cc4cccc(Cl)c4)c3c2=O)cc1	24
CCOc1cc(C2C(C(=O)OC)=C(C)NC3=C2C(=O)c2ccccc23)cc(Br)c1OCC (stereo not drawn)	-
Cc1ccc(S(=O)(=O)c2nc(-c3ccco3)oc2SCc2ccccc2Cl)cc1	-
COc1cc(OC)c(NC(=O)CCc2c(C)nc3c4c(C)cc(C)nc4nn3c2C)cc1Cl	-
CCc1ccc(-c2nn(-c3ccc(OC)cc3)c3c2cnc2ccc(OC)cc23)cc1	-
COc1ccc(-c2cc(C(F)(F)F)n3ncc(-c4ccccc4)c3n2)cc1	3.3
COc1ccc(-c2cc3nc(-c4ccccc4)cc(C(F)(F)F)n3n2)cc1	-
CC(CCc1ccccc1)NC(=O)Cn1ncc2c3ccccc3n(Cc3cccc(Cl)c3)c2c1=O (stereo not drawn)	26
SMILES	Bm FixLJ act
COC(=O)c1ccccc1NC(=O)c1nc(SCc2ccccc2C)ncc1Cl	-
O=C(Cn1ncc2c3ccccc3n(Cc3ccccc3)c2c1=O)N1CCCCCC1	-
COCCNc1cc(N2CCN(C3CCCCC3)CC2)c2noc3c2c1C(=O)c1ccccc1-3	-
Cc1nn2c(C(F)(F)F)cc(-c3ccc(OC(C)C)cc3)nc2c1C#N	-
CCOCCCn1c(=N)c(C(=O)NC(C)c2ccccc2)cc2c(=O)n3cc(C)ccc3nc21 (stereo not drawn)	-
CN(Cc1ccc(-n2cccn2)cc1)C(=O)CCc1nc2ccccc2[nH]1	-
COc1ccc(C2=C(N3CCN(c4cc(C)ccc4C)CC3)c3ccccc3C2=O)cc1	-
COc1cc(C(c2c(C)[nH][nH]c2=O)c2c(C)[nH][nH]c2=O)ccc1OC(=O)c1ccccc1OC	-
CCc1n[nH]c(CN(Cc2ccccn2)Cc2sccc2C)n1	-
CCOc1ccc(-c2nn(-c3ccc(F)cc3)c3c2cnc2ccc(F)cc23)cc1	-
CC(CCc1ccccc1)NC(=O)Cn1ncc2c3ccccc3n(Cc3ccccc3F)c2c1=O (stereo not drawn)	-
Cc1ccc(CN2CCC(c3nnc(Cn4cccn4)n3C3CC3)CC2)s1	-
O=C(Cn1ncc2c3ccccc3n(Cc3ccccc3)c2c1=O)NCc1ccccc1	-
OCc1cc(C(O)CNCCCCCCOCCCCc2ccccc2)ccc1O (stereo not drawn)	-
COc1cccc(CNS(=O)(=O)c2sc3c(c2C(=O)O)CCNC3)c1	-
CCOc1cc(C(c2c(C)[nH]n(-c3ccccc3)c2=O)c2c(C)[nH]n(-c3ccccc3)c2=O)ccc1O	3.3
CC(C)(C)c1ccc(C2Sc3ccccc3NC3=C2C(=O)c2ccccc23)cc1 (stereo not drawn)	3.5
CCOC(=O)c1cc(-c2ccc(C)cc2)n(CC(=O)Nc2ccccc2F)c1C	-
CCOc1ccc(NC(=O)CC2C(=O)N(c3ccc(C)cc3)C(=O)N2C2CCCCC2)cc1 (stereo not drawn)	-
Cc1c2cnn(CC(=O)NCc3ccccc3)c(=O)c2c(C)n1Cc1cccc(Cl)c1	-
COc1cc2c(cc1OC)C1(CCN(C(=O)C3CCCO3)CC1)OCC2 (stereo not drawn)	-
O=C(Cn1ncc2c3ccccc3n(Cc3ccc(F)cc3)c2c1=O)NCc1cccs1	-
O=C(CCCCn1c(=O)c2ccccc2n(Cc2ccccc2Cl)c1=O)NCc1ccc2c(c1)OCO2	-
